TDP1 inh: blocks human tyrosyl-DNA phosphodiesterase 1; Potency, µM (highest dose often 130 µM), hits mostly inhibitors; recombinant TDP1, AlphaScreen DNA substrate cleavage; 0.28% of 350,000 active; further: nearly all actives have a fitted effect of over 40% in size
Target sequence (Q9NUW8 whole entry, looked up): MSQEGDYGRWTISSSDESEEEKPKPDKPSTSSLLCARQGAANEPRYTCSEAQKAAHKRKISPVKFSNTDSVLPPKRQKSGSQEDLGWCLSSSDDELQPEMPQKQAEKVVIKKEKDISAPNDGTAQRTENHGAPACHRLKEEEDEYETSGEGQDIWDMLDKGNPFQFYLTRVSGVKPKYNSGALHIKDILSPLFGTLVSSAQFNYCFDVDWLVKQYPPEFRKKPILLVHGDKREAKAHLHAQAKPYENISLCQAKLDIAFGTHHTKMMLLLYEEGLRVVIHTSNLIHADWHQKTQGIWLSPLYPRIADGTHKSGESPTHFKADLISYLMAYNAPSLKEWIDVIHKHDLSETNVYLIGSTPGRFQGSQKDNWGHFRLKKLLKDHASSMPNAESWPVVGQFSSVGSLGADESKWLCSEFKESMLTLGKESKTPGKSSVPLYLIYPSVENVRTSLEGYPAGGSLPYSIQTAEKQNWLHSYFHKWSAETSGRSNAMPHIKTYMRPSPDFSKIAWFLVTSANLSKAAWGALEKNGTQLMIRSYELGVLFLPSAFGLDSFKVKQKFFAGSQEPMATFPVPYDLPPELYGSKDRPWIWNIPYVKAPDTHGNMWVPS
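AlphaScreen read-out: signal falls as enzyme removes the 3' tyrosine-FITC from a 5'-biotinylated DNA oligo (15 nM, 5 min, RT). Enzyme was E. coli-made recombinant Tdp1 at 1 nM, exposed to compound for 15 min beforehand; beads 10 ug/ml, 10 min.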
TDP1 cell noCPT: qHTS for Inhibitors of human tyrosyl-DNA phosphodiesterase 1 (TDP1): qHTS in cells in absence of CPT. DT40 Tdp1-/- hTDP1 cells, no CPT, ATP luminescence, 48 h. Potency, µM (titrated, usually from 46.2 µM), hits mostly inhibitors. 15% of 420,000 active; further: nearly all actives have a fitted effect of over 55% in size
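Readout: luminescence from CellTiter-Glo after 30 min in the dark at RT. Cells: DT40 Tdp1-/- with stable hTDP1, 400/well. Exposure: compounds alone, ≥48 hr, 37 °C.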
Giardia kill: Giardia lamblia killing. Giardia lamblia trophozoite viability. activity change, % at 7.66 µM, hits read low. 0.15% of 340,000 active. AID 540267; in the data active means activity change below about -80%; inconclusive means between about -30% and that limit;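 further: parasites exposed to compound for two days anaerobically before the ATP read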
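Luminescence from cellular ATP indicates surviving trophozoites (100 cells/well) following 48 hrs anaerobic compound treatment at 37 deg C; signal develops 15-30 min at room temperature.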
TDP1 cell CPT: DT40-hTDP1 cell growth loss with CPT. chicken DT40 Tdp1-/-;hTDP1 cells + 20 nM CPT, ATP luminescence, 48 h. Potency, µM (top dose mostly 46.2 µM), actives largely listed as inhibitors. 12% of 420,000 active. AID 686979; further: nearly all actives have a fitted effect of over 55% in size
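Cell growth measured by CellTiter-Glo luminescence after a minimum 48 h, 37 C compound exposure with 20 nM CPT in Tdp1-knockout DT40 cells stably expressing hTDP1, seeded 400/well; qHTS titration format.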
IL-1B inflam inh: inhibitors of inflammasome signaling (IL-1 beta secretion). THP-1 LPS/ATP IL-1B secretion, AlphaLISA, 16 h; active compounds read low. activity change, % at 57.5 µM. 4.7% of 360,000 active; in the data active means activity change below about -50%; inconclusive means mostly about -30% to -49%
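THP-1 cells pretreated 1 hr with compounds (up to 57.5 uM final), then stimulated with LPS (250 ng/mL final) plus ATP (1.25 mM final); secreted IL-1B measured by AlphaLISA after 16 hr, decreased signal indicating inhibition.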
ELG1 repair inh: blocks ELG1-dependent DNA repair in HEK293T cells. HEK293T ELG1-luciferase reporter, luminescence, 16 h; DNA damage induced by 5-fluorouridine. Potency, µM (doses to about 46.1 µM), most hits filed as inhibitors. 2.3% of 330,000 active. AID 504467; further: nearly all actives have a fitted effect of over 55% in size
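Step one: seed 2,000 cells per well. Step two: pin-transfer compound or DMSO alongside 5-fluorouridine. Step three: incubate 16 hr, 37 °C, 5% CO2. Step four: add ONE-Glo, wait 30 min, read luminescence.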
Numbers stand for hits; . = inactive; ? = inconclusive; / = no result shown; [ ] = dose if it differs, or a comment. This is a sample that favours compounds with a hit; in the whole collection about 19% have one here. Unless noted, the call rests on the fitted dose curve; in most records, active means well fitted curve in the direction sought with a large enough effect; inconclusive means small, poorly fitted or top-dose-only effect, or another doubt; inactive means no such curve, though single readings can be large; an effect the other way counts as inactive or inconclusive.

SMILES	TDP1 inh	TDP1 cell noCPT	Giardia kill	TDP1 cell CPT	IL-1B inflam inh	ELG1 repair inh
CC(=O)C1=C(O)CC(C)(C)CC1=NCc1nc2ccccc2[nH]1	.	16µM	.	?	.	.
COc1ccc(CCNC(=O)CSc2ncc(C(=O)Nc3ccccc3)c(=O)n2C)cc1	.	?	.	?	.	.
CCC(=O)Nc1nnc(S(=O)(=O)N(C)c2ccccc2)s1	/	.	.	.	.	.
CC(S(=O)(=O)c1ccccc1)S(=O)(=O)c1ccccc1	/	.	/	.	.	/
O=C(CN1C(=O)NC(Cc2ccccc2)C1=O)Nc1ccccc1OC(F)F (stereo unspecified)	/	.	.	.	.	.
Cc1ccccc1OCC(=O)OCc1cc(=O)n2nc(C3CC3)sc2n1	.	.	/	.	/	/
COc1ccc([N+](=O)[O-])cc1NC(=O)C(C)NNC(=O)c1cccc([N+](=O)[O-])c1 (stereo unspecified)	.	?	.	.	.	?
O=C(NCc1ccccc1Br)c1cccc2c1C(=O)c1ccc(-c3ccc(OC(F)(F)F)cc3)cc1S2(=O)=O	.	7.3µM	.	8.2µM	.	?
O=C(Oc1ccc(N(Cc2cccs2)C2=NS(=O)(=O)c3ccccc32)cc1)c1ccccc1Cl	.	5.8µM	.	6.5µM	.	.
COc1ccc(NC(=O)c2cc(CC(C)C)nc3ccccc23)cc1	.	?	.	.	?	23.1µM
Cc1cc(O)ccc1-c1ccc2nncn2c1	/	.	/	16µM	.	/
COc1ccc(NC(=O)CSc2nc(C3CC3)nc3ccccc23)c(OC)c1	.	23µM	.	.	-59	.
CSc1ncc(C(=O)Nc2ccc(Br)cn2)c(C)n1	/	?	.	16µM	.	.
CCCc1ccc(-c2cc(C(=O)N/N=C/c3ccc([N+](=O)[O-])o3)c3ccccc3n2)cc1	.	8.2µM	-94	16µM	.	?
CC(CNC(=O)Cn1ncc2c3ccccc3n(Cc3cccc(Cl)c3)c2c1=O)c1ccccc1 (stereo unspecified)	.	?	/	18.4µM	/	/
Cc1onc(-c2ccccc2)c1C(=O)N1CCN(S(=O)(=O)c2ccccc2Br)CC1	.	15µM	.	?	.	?
Cc1ccc(Oc2nc(CN3CCOCC3)nc3sc4c(c23)CCC(C)C4)cc1C (stereo unspecified)	.	?	.	.	.	13µM
CSC1=NC2(CCN(C(=O)NC3CCCCC3)CC2)N=C1c1ccc(C(C)(C)C)cc1	.	.	/	.	/	/
COc1cc(CCC(=O)OCC(=O)NCCc2ccc(S(N)(=O)=O)cc2)cc(OC)c1OC	.	.	?	.	.	.
COc1ccc(CNC(=O)C(OC(=O)c2ccco2)c2ccc(F)cc2)cc1 (stereo unspecified)	.	.	.	.	.	.
Cc1ccccc1-c1noc(CSc2nnc(Cc3ccccc3)n2-c2ccc(F)cc2)n1	.	9.2µM	/	?	/	/
Cc1cc(C)cc(NC(=O)CCc2c(C)nc3c(c2C)c(=O)n(C)c(=O)n3C)c1	.	16.4µM	/	?	/	/
COC(=O)c1ccc2nc(-c3ccc(C)cc3)c(Cc3ccsc3)n2c1	/	21µM	/	18µM	.	/
CC(C)(C)C(=O)Cn1c(=N)n(Cc2ccccc2)c2ccccc21	.	15µM	.	21µM	.	.
O=C(Nc1cc2cc([N+](=O)[O-])ccc2oc1=O)c1cccs1	.	/	/	/	/	.
SMILES	TDP1 inh	TDP1 cell noCPT	Giardia kill	TDP1 cell CPT	IL-1B inflam inh	ELG1 repair inh
CCn1c2ccccc2c2cc(/C=N/NC(=O)c3ccncc3)ccc21	.	?	.	?	.	?
Clc1ccc(COn2c(-c3ccc(Cl)cc3)nc3ccccc32)cc1	.	?	.	?	.	.
COC(=O)c1ccc(C)c(NC(=O)c2c(-c3ccccc3)noc2C)c1	.	.	.	.	.	.
CC(=O)Nc1ccc(NC(=O)CSc2ncc(C(=O)Nc3ccccc3)c(=O)n2C)cc1	.	21µM	.	21µM	.	?
O=C(Nc1ccncc1)c1cc2ccccc2cc1O	/	12µM	.	?	-88	?
O=C(CNC(=O)C1CCCCC1)OCC(=O)c1ccc2c(c1)CCC2	.	.	.	.	/	/
CCOCCCNC(=O)C1CCC(CNS(=O)(=O)c2ccc(NC(C)=O)cc2)CC1 (stereo unspecified)	.	.	/	.	/	/
O=C(O)C1=C[C@H](c2ccc3c(c2)OCO3)C[C@H](OCCCCO)O1	/	.	.	.	.	/
O=C(NCCS(=O)(=O)N1CCN(c2ccccc2)CC1)c1cccs1	.	.	.	.	.	.
Cn1c(NCc2c[nH]c3ccccc23)nc2ccccc21	.	?	.	?	-91.9	?
COc1cc(NC(=O)CCc2c(C)nc3c(c(C)nn3-c3ccccc3)c2C)cc(OC)c1OC	.	11.6µM	/	14.6µM	/	/
COc1ccc(-c2cc(C(F)(F)F)nc(S(=O)(=O)CCC(=O)N3CCOCC3)n2)cc1	.	12µM	.	6.5µM	-118	?
O=c1oc(-c2ccc(Br)cc2)nc2ccccc12	/	.	.	.	.	?
COc1cccc(C#CC2=CC(=O)CC(C)(C)C2)c1	/	2.9µM	/	5.8µM	/	/
CCOC(=O)CNS(=O)(=O)c1ccc(S(=O)(=O)NC2CC2)cc1	/	.	.	.	?	.
O=C(NCCc1ccccc1)c1ccc(Cn2c(SCc3ccccc3)nc3cccnc32)cc1	.	?	/	?	/	/
OC1(c2cccs2)CN(c2ccccc2)C2=[N+]1CCCC2 (stereo unspecified)	.	.	.	.	-86.7	.
COc1ccc(-c2nc3cnc(Oc4cccc(Cl)c4)nc3n(CCC#N)c2=O)cc1	/	.	/	?	/	/
Cc1ccccc1Nc1nc(N)nc(CSc2nc3ccccc3c(=O)n2C)n1	.	8.2µM	.	9.2µM	-52.7	?
Cc1ccccc1Nc1cc(C)c2c(O)cccc2n1	.	?	.	?	-87	.
NC(=S)Cc1ccc(Cl)cc1Cl	/	.	.	.	.	.
CCOc1ncccc1C(=O)Nc1cc(S(=O)(=O)N2CCCCCC2)ccc1OC	.	.	.	.	.	.
COc1cccc(C2c3c(ncn(-c4ccccc4-c4ccccc4)c3=N)Oc3ccc4ccccc4c32)c1 (stereo unspecified)	.	/	/	/	/	/
CC(Sc1nnc(-c2ccncc2)n1C)C(=O)NCC1CCCO1 (stereo unspecified)	.	.	.	.	.	.

From PubChem BioAssay
